Measurements: article PMC5540273 (PLoS ONE, 2017)

System: STK33
Conditions: concentration: 1 μM, replicates: in singlicate; n = 1
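Further: KINOMEscan kinase panel screen.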

Row | SMILES | %Inh [%]
1 | [2H]C([2H])(c1cccc(C(F)(F)F)c1C)n1ccn2c(=O)nc(N3CCOCC3)cc12 [GSK2336394] | 0
2 | N#Cc1c(N2CCOCC2)sc(-c2ccn[nH]2)c1-c1ccc(Cl)cc1 | 10
3 | CN(C1=C(c2ccccc2)C(=O)NC1=O)c1ccccc1 [SB-334860] | 0
4 | Cc1cn2c(=O)cc(N3CCOCC3)nc2n1Cc1cccc(Cl)c1Cl [GSK2334006] | 4
5 | Fc1ccc(-c2ncn(CCCN3CCOCC3)c2-c2cccnc2)cc1 [SB-211743] | 0
6 | O=c1cc(N2CCOCC2)nc2n(Cc3cccc(F)c3)ccn12 [GSK2297430] | 0
7 | O=C(Nc1cccc(-c2nn3ncccc3c2-c2ccnc(Nc3cccc(C(F)(F)F)c3)n2)c1)c1c(F)cccc1F [GSK299495] | 0
8 | Cc1c2ccc(N(C)c3ccnc(Nc4cccc(S(N)(=O)=O)c4)n3)cc2nn1Cc1ccccc1.Cl.Cl [GW787226] | 0
9 | O=C(Nc1n[nH]c2cc(-c3cccc(F)c3)ccc12)C1CC1 [SB-735464] | 0
10 | CCCCCc1nc2c(N)ncnc2n1CCCCC [SKF-97255] | 0
11 | Cc1ccc(C(=O)NCC(N)=O)cc1-n1c(C)cc(OCc2ccc(F)cc2F)c(Br)c1=O | 10
12 | NCC(NC(=O)c1cc(-c2cn[nH]c2)c(-c2ccnc3[nH]ccc23)s1)c1ccccc1.O=C(O)C(F)(F)F.O=C(O)C(F)(F)F (stereo not drawn) [GSK1325775] | 79
13 | COc1ccc(Nc2nccc(N3CCC(NC(=O)Nc4cccc(C(C)=O)c4)C3)n2)cc1 (stereo not drawn) [GSK1379731] | 0
14 | COCCNC(=O)c1ccc(-c2cc(C(=O)NC3CC3)cc(F)c2C)cc1 [GW868318] | 10
15 | COC(=O)Nc1nc2cc(Oc3ccc(NC(=O)Nc4cc(F)ccc4F)cc3)ccc2[nH]1.Cl [GW701424] | 0
16 | O=C(c1ccc(-c2cc(-c3c[nH]nc3-c3ccccn3)ccn2)cc1)N1CCOCC1 [GW812171] | 0
17 | NS(=O)(=O)c1cccc(-c2ccc3nccc(-c4cccc(S(N)(=O)=O)c4)c3c2)c1 [GW867253] | 0
18 | CN1c2ccc(CNc3ccc(F)cc3)cc2-c2c(cnn2C)S1(=O)=O | 0

Row | SMILES | %Inh [%]
19 | O=c1cc(N2CCOCC2)nc2n(Cc3cccc(C(F)(F)F)c3)ccn12 [GSK2297543] | 0
20 | Nc1nccc(-c2c(-c3ccc(F)cc3)ncn2C2CCN(CC(F)(F)F)CC2)n1 [SB-236560] | 0
21 | O=c1cc(N2CCOCC2)nc2n(Cc3cccc(Cl)c3Cl)c(C3CC3)nn12 [GSK2358994] | 0
22 | Fc1ccc(-c2ncn(CCCN3CCOCC3)c2-c2ccccn2)cc1 [SB-211742] | 7
23 | CC(C)Oc1ccc2c(-c3ccnc(Nc4ccc(N5CCN(C)CC5)cc4)n3)cnn2n1 [GW696155] | 81
24 | COc1ccc(COc2cc(-n3cnc4ccccc43)sc2C(N)=O)cc1 [GSK1024304] | 13
25 | C[C@@H](Oc1cc(-n2cnc3ccc(NC(=O)NC(C)(C)C)cc32)sc1C(N)=O)c1ccccc1Cl [GSK346294] | 0
26 | Cl.Nc1ncnc2occ(-c3ccc(NC(=O)Nc4cc(C(F)(F)F)ccc4F)cc3)c12 [SB-707548] | 87
27 | COc1cc2c(cc1OCCN1CCN(C)CC1)ncc1c3ccc(C#N)cc3[nH]c21 | 25
28 | O=C(NCCNc1ccnc(Nc2ccc(F)cc2)n1)Nc1ccccc1F [GSK1379880] | 0
29 | O=C(NCCNc1ccnc(Nc2ccc(F)cc2)n1)c1cc2ccccc2s1 [GSK1379874] | 0
30 | COc1cc2ncn(-c3cc(OCc4sccc4Cl)c(C(N)=O)s3)c2cc1OC [GSK448459] | 0
31 | Cc1cccc(-c2nc(-c3ccc(S(C)(=O)=O)cc3)sc2-c2ccncc2)c1 | 0
32 | CCc1nc(-c2cccc(C)c2)c(-c2ccnc(NCc3ccccc3)c2)s1 | 0
33 | c1ccc(-c2cc(-c3c[nH]nc3-c3ccccn3)ccn2)cc1 [GW576604] | 8
34 | COc1cc(Nc2nccc(N3CCC(NC(=O)c4cccc(NC(C)=O)c4)C3)n2)cc(OC)c1OC (stereo not drawn) [GSK1379754] | 2
35 | Cn1ccc2ncnc(Oc3ccc(NC(=O)Nc4ccncc4)c(Cl)c3)c21 | 0
36 | Cl.Oc1cccc(Nc2ccnc3cc(-c4ccncc4)ccc23)c1 [GW494601] | 41

System: STK35
Conditions: concentration: 1 μM, replicates: in singlicate; n = 1

Row | SMILES | %Inh [%]
37 | [2H]C([2H])(c1cccc(C(F)(F)F)c1C)n1ccn2c(=O)nc(N3CCOCC3)cc12 [GSK2336394] | 0
38 | N#Cc1c(N2CCOCC2)sc(-c2ccn[nH]2)c1-c1ccc(Cl)cc1 | 0
39 | CN(C1=C(c2ccccc2)C(=O)NC1=O)c1ccccc1 [SB-334860] | 3
40 | Cc1cn2c(=O)cc(N3CCOCC3)nc2n1Cc1cccc(Cl)c1Cl [GSK2334006] | 3
41 | Fc1ccc(-c2ncn(CCCN3CCOCC3)c2-c2cccnc2)cc1 [SB-211743] | 1
42 | O=c1cc(N2CCOCC2)nc2n(Cc3cccc(F)c3)ccn12 [GSK2297430] | 18
43 | O=C(Nc1cccc(-c2nn3ncccc3c2-c2ccnc(Nc3cccc(C(F)(F)F)c3)n2)c1)c1c(F)cccc1F [GSK299495] | 54
44 | Cc1c2ccc(N(C)c3ccnc(Nc4cccc(S(N)(=O)=O)c4)n3)cc2nn1Cc1ccccc1.Cl.Cl [GW787226] | 0
45 | O=C(Nc1n[nH]c2cc(-c3cccc(F)c3)ccc12)C1CC1 [SB-735464] | 12
46 | CCCCCc1nc2c(N)ncnc2n1CCCCC [SKF-97255] | 0
47 | Cc1ccc(C(=O)NCC(N)=O)cc1-n1c(C)cc(OCc2ccc(F)cc2F)c(Br)c1=O | 10
48 | NCC(NC(=O)c1cc(-c2cn[nH]c2)c(-c2ccnc3[nH]ccc23)s1)c1ccccc1.O=C(O)C(F)(F)F.O=C(O)C(F)(F)F (stereo not drawn) [GSK1325775] | 0
49 | COc1ccc(Nc2nccc(N3CCC(NC(=O)Nc4cccc(C(C)=O)c4)C3)n2)cc1 (stereo not drawn) [GSK1379731] | 0
50 | COCCNC(=O)c1ccc(-c2cc(C(=O)NC3CC3)cc(F)c2C)cc1 [GW868318] | 0
51 | COC(=O)Nc1nc2cc(Oc3ccc(NC(=O)Nc4cc(F)ccc4F)cc3)ccc2[nH]1.Cl [GW701424] | 0
52 | O=C(c1ccc(-c2cc(-c3c[nH]nc3-c3ccccn3)ccn2)cc1)N1CCOCC1 [GW812171] | 0
53 | NS(=O)(=O)c1cccc(-c2ccc3nccc(-c4cccc(S(N)(=O)=O)c4)c3c2)c1 [GW867253] | 0
54 | CN1c2ccc(CNc3ccc(F)cc3)cc2-c2c(cnn2C)S1(=O)=O | 0

Row | SMILES | %Inh [%]
55 | O=c1cc(N2CCOCC2)nc2n(Cc3cccc(C(F)(F)F)c3)ccn12 [GSK2297543] | 0
56 | Nc1nccc(-c2c(-c3ccc(F)cc3)ncn2C2CCN(CC(F)(F)F)CC2)n1 [SB-236560] | 0
57 | O=c1cc(N2CCOCC2)nc2n(Cc3cccc(Cl)c3Cl)c(C3CC3)nn12 [GSK2358994] | 0
58 | Fc1ccc(-c2ncn(CCCN3CCOCC3)c2-c2ccccn2)cc1 [SB-211742] | 0
59 | CC(C)Oc1ccc2c(-c3ccnc(Nc4ccc(N5CCN(C)CC5)cc4)n3)cnn2n1 [GW696155] | 45
60 | COc1ccc(COc2cc(-n3cnc4ccccc43)sc2C(N)=O)cc1 [GSK1024304] | 0
61 | C[C@@H](Oc1cc(-n2cnc3ccc(NC(=O)NC(C)(C)C)cc32)sc1C(N)=O)c1ccccc1Cl [GSK346294] | 0
62 | Cl.Nc1ncnc2occ(-c3ccc(NC(=O)Nc4cc(C(F)(F)F)ccc4F)cc3)c12 [SB-707548] | 37
63 | COc1cc2c(cc1OCCN1CCN(C)CC1)ncc1c3ccc(C#N)cc3[nH]c21 | 0
64 | O=C(NCCNc1ccnc(Nc2ccc(F)cc2)n1)Nc1ccccc1F [GSK1379880] | 0
65 | O=C(NCCNc1ccnc(Nc2ccc(F)cc2)n1)c1cc2ccccc2s1 [GSK1379874] | 0
66 | COc1cc2ncn(-c3cc(OCc4sccc4Cl)c(C(N)=O)s3)c2cc1OC [GSK448459] | 0
67 | Cc1cccc(-c2nc(-c3ccc(S(C)(=O)=O)cc3)sc2-c2ccncc2)c1 | 3
68 | CCc1nc(-c2cccc(C)c2)c(-c2ccnc(NCc3ccccc3)c2)s1 | 0
69 | c1ccc(-c2cc(-c3c[nH]nc3-c3ccccn3)ccn2)cc1 [GW576604] | 0
70 | COc1cc(Nc2nccc(N3CCC(NC(=O)c4cccc(NC(C)=O)c4)C3)n2)cc(OC)c1OC (stereo not drawn) [GSK1379754] | 0
71 | Cn1ccc2ncnc(Oc3ccc(NC(=O)Nc4ccncc4)c(Cl)c3)c21 | 0
72 | Cl.Oc1cccc(Nc2ccnc3cc(-c4ccncc4)ccc23)c1 [GW494601] | 0
